Test [1] in a line: rapamycin-like changes in RPL19A-GFP expression – cell-based, S. cerevisiae, multiplex flow cytometry, primary screen (AID 1862; in the data active = percent of DMSO control GFP below about 86%;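 note: lower values mimic rapamycin by blocking the RPL19A rise seen in DMSO cells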). The settings on record: S. cerevisiae RPL19A-GFP strain, flow cytometry fluorescence, 3 h; at 10 µM; stronger effect = lower value. For orientation: A flow cytometer gives signals particle by particle.
The nature of test [2]: TOR pathway GLN3 branch reporter MEP2-GFP changes – S. cerevisiae, multiplex flow cytometry, primary screen (AID 1867;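 active = GFP response, as percent of the DMSO control, above the screen-wide mean plus 3 SD, about 139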;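 note: median GFP channel fluorescence of barcode-gated MEP2-GFP cells measured by flow cytometry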). The settings on record: S. cerevisiae MEP2-GFP strain, 3 h, at 10 µM, stronger effect = higher value.
The nature of test [3]: TOR pathway RTG branch CIT2 reporter changes – S. cerevisiae, GFP fusion, multiplex flow cytometry, primary screen (AID 1870;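 active = percent response above a set limit, the screen-wide mean plus 3 SD, cut at about 130% in these data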;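 note: barcoded CIT2-GFP strain pooled with four other GFP strains with rapamycin as positive control; median GFP fluorescence per well over plate mean of DMSO wells so 100% = DMSO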). The settings on record: S. cerevisiae CIT2-GFP expression, 3 h, at 10 µM, stronger effect = higher value.
A short description of test [4]: TOR pathway LAP4-GFP level changes – S. cerevisiae, multiplex flow cytometry, primary screen (AID 1873;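 active = GFP signal, as percent of the solvent control, above the screen mean plus 3 SD, about 149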). The settings on record: S. cerevisiae LAP4-GFP expression, 3 h, at 10 µM, stronger effect = higher value.
Test [5] is described as follows: yeast AGP1-GFP level changes, GLN3 branch – cell-based, multiplex flow cytometry, S. cerevisiae, primary screen (AID 1887;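 active = GFP signal above the screen-wide mean plus 3 SD, that is over about 124.5% of the solvent control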;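 note: AGP1-GFP fusion strain of S. cerevisiae within a five-strain barcoded multiplex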). The settings on record: 3 h, at 10 µM, stronger effect = higher value.
The nature of test [6]: reduced mouse 2C T cell binding to pMHC/ICAM-1 vesicles – MLPCN validation set, flow cytometry, LFA-1/ICAM-1 modulator project, pilot screen (AID 2523;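 active = response below a set limit, under 55% cells CD8-positive and vesicle-bound, and CD8 cells' 90th-percentile brightness under 279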;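 for vesicle binding response: mean PE anti-B7-1 fluorescence of CD8+ cells relative to row control; 100% = QL9-loaded vesicles with DMSO vehicle in the same plate row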). To be noted: 2C mouse CD8+ T cells, at 7 µM, stronger effect = lower value; double positive events: measured here: CD8+/vesicle+ event percentage.
Test [7] addresses Integrin beta-1 (Homo sapiens) + Integrin alpha-4 (Homo sapiens) (UniProt P13612+P05556). Kind of test: alpha4beta1 integrin LIBS antibody binding reduction – U937 cells, HUTS-21 mAb, flow cytometry, validation set, VLA-4 allosteric modulator project, pilot screen (AID 2674;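 active = inhibition above 50%, about 3 SD of the validation set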;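 note: antibody binding induced by the VLA-4 ligand LDV present at three times its Kd; 0% = LDV ligand with antibody and no compound and 100% = antibody without LDV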). The settings on record: HUTS-21 LIBS mAb binding, at 6.7 µM, stronger effect = higher value.
Test [8] can be described thus: calorie-restriction mimetic ROS inhibitors, yeast – validation compound set, pilot screen (AID 2706;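 active = superoxide response below 65% of plate, a cut near 3 SD across the whole screen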;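 note: yeast exposed to compound for one week at 30 degrees C before staining; 100% = mean of all compound wells on the same plate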). The settings on record: S. cerevisiae aging, superoxide DHE fluorescence; at 10 µM; stronger effect = lower value.
In test [9] the target is Beta-adrenergic receptor kinase 1 (Homo sapiens) (UniProt P25098). Kind of test: GRK2 binders displacing RNA aptamer, biochemical, validation, human GRK2, bead flow cytometry (AID 488806;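 active = aptamer binding inhibition above 30%, about 3 SD of noise from non-fluorescent compounds; inactive = inhibition at or below 30%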). The settings on record: bead-bound GRK2, FAM-aptamer displacement, at 10 µM, stronger effect = higher value.
Chain of Beta-adrenergic receptor kinase 1 (Homo sapiens) (P25098 whole entry, looked up): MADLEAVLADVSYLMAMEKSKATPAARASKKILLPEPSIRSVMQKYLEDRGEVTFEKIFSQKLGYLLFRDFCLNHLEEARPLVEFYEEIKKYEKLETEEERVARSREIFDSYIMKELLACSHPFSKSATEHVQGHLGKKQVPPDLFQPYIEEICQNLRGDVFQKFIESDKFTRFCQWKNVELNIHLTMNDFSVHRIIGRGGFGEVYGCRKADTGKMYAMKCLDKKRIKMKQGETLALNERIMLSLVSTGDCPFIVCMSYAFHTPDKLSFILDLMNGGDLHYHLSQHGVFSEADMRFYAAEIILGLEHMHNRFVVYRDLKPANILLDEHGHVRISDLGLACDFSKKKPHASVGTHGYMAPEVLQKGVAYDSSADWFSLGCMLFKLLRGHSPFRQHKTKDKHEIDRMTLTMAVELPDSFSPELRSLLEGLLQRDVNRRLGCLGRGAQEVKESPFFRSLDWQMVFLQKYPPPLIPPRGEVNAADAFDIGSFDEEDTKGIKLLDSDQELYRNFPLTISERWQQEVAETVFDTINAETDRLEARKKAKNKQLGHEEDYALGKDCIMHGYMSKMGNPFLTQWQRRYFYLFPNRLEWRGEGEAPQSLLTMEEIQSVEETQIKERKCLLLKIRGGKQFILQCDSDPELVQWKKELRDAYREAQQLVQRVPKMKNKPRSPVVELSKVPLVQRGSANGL
For test [10], the target named is Beta-2 adrenergic receptor (Homo sapiens) (UniProt P07550). Briefly: agonist-induced loss of surface beta2AR – cell-based, FAP fluorogen, flow cytometry, validation set, pilot screen (AID 504459;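 active = percent response above 42, roughly 3 SD of non-fluorescent test compounds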;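 note: agonist-driven loss of surface beta2AR via internalization measured by FAP dye flow cytometry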). To be noted: Am2.2-beta2AR cells, at 10 µM, stronger effect = higher value.
Chain of Beta-2 adrenergic receptor (Homo sapiens) (P07550 whole entry, looked up): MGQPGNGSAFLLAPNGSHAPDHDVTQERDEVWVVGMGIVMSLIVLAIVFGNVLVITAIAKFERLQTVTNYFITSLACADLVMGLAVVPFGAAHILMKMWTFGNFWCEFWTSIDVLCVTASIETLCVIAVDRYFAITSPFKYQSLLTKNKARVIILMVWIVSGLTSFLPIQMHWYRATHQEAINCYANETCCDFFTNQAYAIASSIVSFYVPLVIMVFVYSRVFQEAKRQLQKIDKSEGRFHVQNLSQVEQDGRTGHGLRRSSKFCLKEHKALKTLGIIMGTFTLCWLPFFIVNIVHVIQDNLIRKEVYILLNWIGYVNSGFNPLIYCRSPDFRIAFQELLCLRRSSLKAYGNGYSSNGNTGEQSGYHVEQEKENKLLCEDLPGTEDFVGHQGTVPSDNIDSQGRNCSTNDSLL
The target in test [11] is AP-2 complex subunit beta (Homo sapiens) (UniProt P63010). Kind of test: beta-arrestin/AP2 interaction blockers – biochemical, validation set, GST-AP2 beads, flow cytometry, pilot screen (AID 504541;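 active = inhibition above 54%, about 3 SD of non-fluorescent compounds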;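 note: AP2 carries R879A mutation and is captured from E. coli lysate; bead-bound FITC arrestin peptide fluorescence measuring arrestin peptide binding to AP2; 0% = DMSO wells and 100% = excess unlabeled arrestin peptide control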). The settings on record: FITC arrestin peptide, at 10 µM, stronger effect = higher value.
Chain of AP-2 complex subunit beta (Homo sapiens) (P63010 whole entry, looked up, one chain of several): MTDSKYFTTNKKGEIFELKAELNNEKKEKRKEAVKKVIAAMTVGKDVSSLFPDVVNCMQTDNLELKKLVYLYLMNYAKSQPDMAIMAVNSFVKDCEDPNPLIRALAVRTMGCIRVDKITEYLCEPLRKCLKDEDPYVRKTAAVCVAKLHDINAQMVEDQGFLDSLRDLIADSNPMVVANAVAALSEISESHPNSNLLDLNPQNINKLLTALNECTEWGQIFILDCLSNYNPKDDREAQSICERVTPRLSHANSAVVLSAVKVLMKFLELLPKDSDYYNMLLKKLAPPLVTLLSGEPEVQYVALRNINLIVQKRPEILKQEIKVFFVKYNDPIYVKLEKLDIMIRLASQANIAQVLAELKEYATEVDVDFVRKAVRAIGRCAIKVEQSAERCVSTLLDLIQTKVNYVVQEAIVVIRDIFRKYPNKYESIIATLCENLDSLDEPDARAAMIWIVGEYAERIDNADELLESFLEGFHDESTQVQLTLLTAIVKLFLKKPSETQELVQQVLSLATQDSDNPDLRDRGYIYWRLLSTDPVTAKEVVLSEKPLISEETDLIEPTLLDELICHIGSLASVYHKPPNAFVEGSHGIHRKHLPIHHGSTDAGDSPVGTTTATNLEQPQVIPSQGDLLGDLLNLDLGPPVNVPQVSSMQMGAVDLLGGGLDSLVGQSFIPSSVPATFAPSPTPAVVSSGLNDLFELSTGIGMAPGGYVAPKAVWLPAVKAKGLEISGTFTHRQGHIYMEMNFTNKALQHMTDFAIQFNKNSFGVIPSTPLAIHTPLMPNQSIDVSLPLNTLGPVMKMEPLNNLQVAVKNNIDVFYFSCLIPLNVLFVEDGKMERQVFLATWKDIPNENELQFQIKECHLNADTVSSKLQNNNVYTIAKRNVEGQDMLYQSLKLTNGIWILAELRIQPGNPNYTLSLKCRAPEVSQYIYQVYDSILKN
Test [12] can be described thus: cytosolic pH regulators acting via V-ATPase – S. cerevisiae, pHLuorin, HTS validation (AID 504600; in the data active = response above about 15%;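 note: plate controls were DMSO for no effect and reference compound for full effect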). To be noted: V-ATPase proton transport, at 10 µM, stronger effect = higher value.
In test [13] the test system is anti-desmoglein-3 scFv antibody binding to human DSG3. Kind of test: blockers of pathogenic pemphigus antibody–desmoglein-3 binding – biochemical, validation compound set, bead-based, flow cytometry, pilot screen (AID 588368;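 active = binding below the plate cutoff, the plate median minus 3 SD, with a reading above zero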;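 note: signal is the median channel fluorescence of bead-bound GFP antibody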). The settings on record: Protein G beads, DSG3-Fc, scFv-GFP binding, at 10 µM, stronger effect = lower value.
Test [14] has as its system Botulinum neurotoxin type F light chain protease (Clostridium botulinum). Kind of test: Clostridium botulinum type F light chain protease inhibitors, microsphere substrate cleavage, validation (AID 588459). The settings on record: multiplex microsphere protease substrate cleavage assay, flow cytometry; at 10 µM; stronger effect = higher value.
Test [15] has as its target Botulinum neurotoxin type A (Clostridium botulinum) (UniProt P0DPI0). Kind of test: BoNT/A light chain protease inhibitors, biochemical, multiplex microsphere flow cytometry, validation set (AID 588460). To be noted: at 10 µM, stronger effect = higher value.
For test [16], the target named is Lethal factor (Bacillus anthracis) (UniProt P15917). Kind of test: Bacillus anthracis lethal factor inhibition, microsphere flow cytometry protease assay, validation at 10 µM (AID 588461). The settings on record: multiplex microsphere protease cleavage assay, stronger effect = higher value.
The nature of test [17]: Nile Red efflux blockade in pump-expressing yeast – validation compound set, multiplex, phenotypic, pilot screen (AID 588506;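 active = efflux inhibition above 0.42, the validation set average plus 4 SD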;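 note: Nile Red retained in cells so higher fluorescence means more efflux inhibition; 0 = negative control wells and 1 = enniatin B 25 µM full block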). The settings on record: S. cerevisiae pump-expressing triplex, Nile Red efflux flow cytometry; at 10 µM; stronger effect = higher value.
Test [18] addresses ATP-binding cassette sub-family B member 6 (Homo sapiens) (UniProt Q9NP58). Briefly: blockers of ABCB6-driven porphyrin uptake – K562-ABCB6 cells, flow cytometry, validation set, pilot screen (AID 588550;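 active = inhibition above the screen-wide mean plus 3 SD, about 51%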;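 note: 0% = DMSO wells and 100% = benzethonium chloride 70 µM positive control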). To be noted: K562-ABCB6 porphyrin accumulation, 1 h, at 10 µM, stronger effect = higher value.
Test [19] can be described thus: AML differentiation inducers, ER-HoxA9 marrow cells – cell-based, GFP/MAC1 double positive, flow cytometry, validation set, primary screen (AID 588685;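 active = differentiation response of at least 50%, scaled between solvent and reference control, from cells with both markers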;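 note: compound exposure lasts four days before antibody staining and flow analysis; 0% = DMSO wells and 100% = 5 µM fulvestrant positive control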). To be noted: stronger effect = higher value.

As a reminder, the inhibition is the drop in the measured response relative to a control, in per cent.

Records with an inconclusive call do not appear. Activity calls are given as the source filed them. Unless noted, the rule behind the calls is not given here.

Chain of ATP-binding cassette sub-family B member 6 (Homo sapiens) (Q9NP58 whole entry, looked up): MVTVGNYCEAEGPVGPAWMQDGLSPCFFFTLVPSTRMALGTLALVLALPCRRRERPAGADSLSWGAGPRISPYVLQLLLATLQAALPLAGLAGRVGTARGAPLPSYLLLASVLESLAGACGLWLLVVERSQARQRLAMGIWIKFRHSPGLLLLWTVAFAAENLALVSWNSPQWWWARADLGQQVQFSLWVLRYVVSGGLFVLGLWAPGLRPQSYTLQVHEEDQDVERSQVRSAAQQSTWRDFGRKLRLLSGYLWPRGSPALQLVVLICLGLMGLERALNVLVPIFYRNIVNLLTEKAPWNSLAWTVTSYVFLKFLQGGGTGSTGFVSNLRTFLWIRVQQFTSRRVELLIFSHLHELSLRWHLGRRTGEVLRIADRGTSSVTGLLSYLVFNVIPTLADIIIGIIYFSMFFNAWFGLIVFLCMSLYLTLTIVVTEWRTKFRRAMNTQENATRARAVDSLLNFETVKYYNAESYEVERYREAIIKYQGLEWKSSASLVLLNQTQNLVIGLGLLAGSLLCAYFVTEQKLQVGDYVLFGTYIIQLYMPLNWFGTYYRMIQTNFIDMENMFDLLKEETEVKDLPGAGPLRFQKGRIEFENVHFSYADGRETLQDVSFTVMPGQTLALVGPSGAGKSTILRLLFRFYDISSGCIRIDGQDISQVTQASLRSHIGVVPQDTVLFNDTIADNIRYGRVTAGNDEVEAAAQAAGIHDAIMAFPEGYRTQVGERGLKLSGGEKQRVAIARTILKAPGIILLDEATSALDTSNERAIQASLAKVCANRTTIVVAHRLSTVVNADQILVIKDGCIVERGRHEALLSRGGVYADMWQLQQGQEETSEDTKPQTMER
Chain of Integrin beta-1 (Homo sapiens) + Integrin alpha-4 (Homo sapiens) (P05556 whole entry, looked up): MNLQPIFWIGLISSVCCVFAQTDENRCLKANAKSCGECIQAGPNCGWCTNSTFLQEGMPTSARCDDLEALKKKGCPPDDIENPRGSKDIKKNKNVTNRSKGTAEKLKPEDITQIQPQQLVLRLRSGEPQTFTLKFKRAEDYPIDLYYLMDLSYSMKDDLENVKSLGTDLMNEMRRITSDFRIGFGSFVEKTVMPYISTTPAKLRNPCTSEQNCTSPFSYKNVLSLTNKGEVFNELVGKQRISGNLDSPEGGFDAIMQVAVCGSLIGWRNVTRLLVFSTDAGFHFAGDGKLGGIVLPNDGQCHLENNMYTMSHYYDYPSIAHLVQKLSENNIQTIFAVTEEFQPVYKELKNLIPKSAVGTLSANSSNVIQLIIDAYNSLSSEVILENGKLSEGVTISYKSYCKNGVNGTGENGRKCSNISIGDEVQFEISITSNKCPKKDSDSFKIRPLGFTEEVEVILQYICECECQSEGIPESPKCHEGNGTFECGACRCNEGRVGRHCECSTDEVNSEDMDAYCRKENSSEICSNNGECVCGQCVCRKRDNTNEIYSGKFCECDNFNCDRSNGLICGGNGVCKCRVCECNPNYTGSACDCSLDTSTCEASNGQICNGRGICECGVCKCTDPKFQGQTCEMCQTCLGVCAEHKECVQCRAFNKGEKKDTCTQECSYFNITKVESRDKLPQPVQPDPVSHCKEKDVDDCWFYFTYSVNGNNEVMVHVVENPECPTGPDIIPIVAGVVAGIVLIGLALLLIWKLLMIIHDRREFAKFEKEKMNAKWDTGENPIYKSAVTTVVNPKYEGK
Chain of Integrin beta-1 (Homo sapiens) + Integrin alpha-4 (Homo sapiens) (P13612 whole entry, looked up): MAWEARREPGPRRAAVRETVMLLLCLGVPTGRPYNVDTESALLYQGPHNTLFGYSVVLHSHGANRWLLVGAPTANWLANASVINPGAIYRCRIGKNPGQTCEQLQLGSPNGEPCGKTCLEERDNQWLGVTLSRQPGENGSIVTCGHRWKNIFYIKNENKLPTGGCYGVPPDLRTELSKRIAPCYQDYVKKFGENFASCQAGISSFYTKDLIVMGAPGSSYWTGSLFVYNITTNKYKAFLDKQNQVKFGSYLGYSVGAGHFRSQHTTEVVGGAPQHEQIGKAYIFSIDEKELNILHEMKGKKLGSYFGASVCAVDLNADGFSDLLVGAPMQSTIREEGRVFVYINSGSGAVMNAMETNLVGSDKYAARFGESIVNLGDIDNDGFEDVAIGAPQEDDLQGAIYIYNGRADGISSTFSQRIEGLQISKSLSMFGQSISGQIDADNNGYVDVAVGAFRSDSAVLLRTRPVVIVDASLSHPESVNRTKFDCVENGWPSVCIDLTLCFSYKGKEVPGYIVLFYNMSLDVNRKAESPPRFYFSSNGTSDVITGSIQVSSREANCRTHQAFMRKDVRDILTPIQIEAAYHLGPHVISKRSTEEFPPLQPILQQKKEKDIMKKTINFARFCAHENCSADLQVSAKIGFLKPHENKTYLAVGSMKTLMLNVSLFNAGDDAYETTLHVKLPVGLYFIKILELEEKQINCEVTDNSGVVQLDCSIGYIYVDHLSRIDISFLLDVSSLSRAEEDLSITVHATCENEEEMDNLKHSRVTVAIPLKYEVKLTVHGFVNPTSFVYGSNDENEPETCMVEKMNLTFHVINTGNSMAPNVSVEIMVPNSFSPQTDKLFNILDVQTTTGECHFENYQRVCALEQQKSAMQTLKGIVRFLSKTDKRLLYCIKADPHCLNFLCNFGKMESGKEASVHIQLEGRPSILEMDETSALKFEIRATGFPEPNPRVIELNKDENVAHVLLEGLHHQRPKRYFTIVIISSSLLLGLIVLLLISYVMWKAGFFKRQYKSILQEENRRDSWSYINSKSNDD

Consider `C[N+]1(C)CCOC(O)(c2ccc(-c3ccc(C4(O)C[N+](C)(C)CCO4)cc3)cc2)C1` (stereo not given), for which the percent of DMSO control GFP in test [1] is 94.6% (inactive). In addition, the GFP response vs DMSO is 126% (inactive) in test [2] and 76.5% (inactive) in test [4]. Further, in test [3], the percent response of DMSO control is 101% (inactive). The GFP response, % of DMSO in test [5] is 88% (inactive). For the same compound, the double positive events in test [6] was 64.9%. In addition, the vesicle binding response in test [6] was 192% (inactive). Further, the inhibition in [7] was 9.37% (inactive); in [11] it was 1.77% (inactive); in test [14], 1.7% (inactive); in [15], 0.1% (inactive); in [16], 0.5% (inactive); in [18] it was 15% (inactive). Also, the superoxide response (% of plate) in [8] is 113% (inactive). For the same compound, the aptamer binding inhibition in [9] is -3% (inactive). Further, the response was -10.1% (inactive) in [10] and 2.1% (inactive) in test [12]. The binding (% of control) in test [13] was 101% (inactive). Also, the efflux inhibition (fraction of control) in test [17] was 0.19 (inactive). Moreover, the differentiation response in [19] was 2.46% (inactive).

On to `CC(=O)c1ccc(-c2ccccc2)cc1`, for which the percent of DMSO control GFP in [1] is 97% (inactive). Also, the values for the GFP response vs DMSO in test [2] and in test [4] were 120% (inactive) and 84.7% (inactive), respectively. Further, the percent response of DMSO control in test [3] was 110% (inactive). Further, in test [5], the GFP response, % of DMSO is 103% (inactive). The double positive events in test [6] was 63.6%. In addition, the vesicle binding response in test [6] is 339% (inactive). In addition, the inhibition was -15.8% (inactive) in test [7]; -0.36% (inactive) in test [11]; -2.6% (inactive) in test [14]; -1.2% (inactive) in test [15]; -1.9% (inactive) in test [16]; 14% (inactive) in test [18]. In [8], the superoxide response (% of plate) was 96.8% (inactive). Further, the aptamer binding inhibition in [9] is -3% (inactive). Further, the response in [10] is 9.21% (inactive); in test [12], 1% (inactive). The binding (% of control) in [13] was 108% (inactive). Further, the efflux inhibition (fraction of control) in [17] was -0.06 (inactive). Further, in test [19], the differentiation response is 4.91% (inactive).

Regarding `CC[N+]1(C)CCCC(OC(=O)C(O)(c2ccccc2)c2ccccc2)C1` (stereo not given), the percent of DMSO control GFP in [1] was 99% (inactive). Also, the GFP response vs DMSO in [2] is 102% (inactive); in test [4], 103% (inactive). For the same compound, in test [3], the percent response of DMSO control is 103% (inactive). Further, the GFP response, % of DMSO in [5] is 119% (inactive). This compound yielded a double positive events in test [6] of 61%. Also, the vesicle binding response in test [6] was 160% (inactive). The inhibition in [7] is 5.69% (inactive); in [11] it was -0.87% (inactive); in [14], 0.8% (inactive); in [15] it was -0.6% (inactive); in [16], 8% (inactive); in test [18] it was 1% (inactive). In test [8], the superoxide response (% of plate) is 96.5% (inactive). Besides, the aptamer binding inhibition in test [9] was 4% (inactive). For the same compound, the values for the response in [10] and in test [12] were -15.3% (inactive) and -0.49% (inactive), respectively. In addition, the binding (% of control) in test [13] is 107% (inactive). For the same compound, the efflux inhibition (fraction of control) in test [17] was 0.04 (inactive). In addition, the differentiation response in test [19] is -5.97% (inactive).

Regarding `O=Cc1cn(Cc2ccc(F)cc2)c2ccccc12`, the percent of DMSO control GFP in test [1] was 97.8% (inactive). Besides, the GFP response vs DMSO in test [2] is 113% (inactive); in test [4], 129% (inactive). Also, the percent response of DMSO control in test [3] is 90.1% (inactive). Besides, the GFP response, % of DMSO in test [5] is 102% (inactive). The same compound displayed a double positive events in [6] of 60.5%. The vesicle binding response in test [6] was 173% (inactive). Moreover, the inhibition in [7] is 2.3% (inactive); in test [11], 49.4% (inactive); in test [14] it was 8.3% (inactive); in test [15] it was 3.1% (inactive); in test [16] it was 3.2% (inactive); in [18] it was 2% (inactive). The superoxide response (% of plate) in test [8] is 99.1% (inactive). Further, the aptamer binding inhibition in test [9] was 1% (inactive). Also, the response in test [10] was 14.3% (inactive); in [12], -7.85% (inactive). The binding (% of control) in test [13] is 97.2% (inactive). The efflux inhibition (fraction of control) in [17] was 0.12 (inactive). Further, the differentiation response in [19] is 93.6% (active).

The values above are taken from PubChem BioAssay.
